# According to the supplement of paper PMC8728848:
# The full list was thinned out, with the strongest signals kept by preference.
# B1: ERGIC1-EDTA (Homo sapiens), Q969X5 (protein)
# chain: MKFLVNVALVFMVVYISYIYAAAHMHHHHHHDYDIPTTENLYFQGSEVVNELYVDDPDKDSGGKIDVSLNISLPNLHCELVGLDIQDEMGRHEVGHIDNSMKIPLNNGAGCRFEGQFSINKVPGNFHVSTHSATAQPQNPDMTHVIHKLSFGDTLQVQNIHGAFNALGGADRLTSNPLASHDYILKIVPTVYEDKSGKQRYSYQYTVANKEYVAYSHTGRIIPAIWFRYDLSPITVKYTE
# Key:
# Assay in all cases: glycan array binding signal (z-score within array); higher = stronger binding
# Details in all cases: glycan notation: IUPAC condensed, linker removed
# Fuc(a1-2)Gal(b1-4)Glc = biological target: Fuc(a1-2)Gal(b1-4)Glc
# Method in brief: (§1)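 The binding signal is a Z-score computed within each array. Data were drawn from 3228 arrays in the Consortium for Functional Glycomics database, restricted to those with a known protein sequence. Scores were averaged over arrays of the same protein sequence at different concentrations or buffers, and over linkers, and negative values can be taken as non-binding.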
# [1] = biological target: Fuc(a1-2)Gal(b1-4)GlcNAc(b1-2)[Fuc(a1-2)Gal(b1-4)GlcNAc(b1-4)]Man(a1-3)[Fuc(a1-2)Gal(b1-4)GlcNAc(b1-2)Man(a1-6)]Man(b1-4)GlcNAc(b1-4)GlcNAc
# Method in brief: as §1
# [2] = biological target: Fuc(a1-2)Gal(b1-4)GlcNAc(b1-6)GalNAc
# Method in brief: as §1
# [3] = biological target: Fuc(a1-2)Gal(b1-4)[Fuc(a1-3)]GlcNAc(b1-2)[Fuc(a1-2)Gal(b1-4)[Fuc(a1-3)]GlcNAc(b1-4)]Man(a1-3)[Fuc(a1-2)Gal(b1-4)[Fuc(a1-3)]GlcNAc(b1-2)Man(a1-6)]Man(b1-4)GlcNAc(b1-4)GlcNAc
# Method in brief: as §1
# [4] = biological target: Fuc(a1-2)[Gal(a1-3)]Gal(b1-4)GlcNAc
# Method in brief: as §1
# [5] = biological target: Fuc(a1-2)[Gal(a1-3)]Gal(b1-4)GlcNAc(b1-2)Man
# Method in brief: as §1
# [6] = biological target: Fuc(a1-2)[GalNAc(a1-3)]Gal(b1-3)GlcNAc
# Method in brief: as §1
# [7] = biological target: Fuc(a1-2)[GalNAc(a1-3)]Gal(b1-4)GlcNAc(b1-2)Man(a1-3)[Fuc(a1-2)[GalNAc(a1-3)]Gal(b1-4)GlcNAc(b1-2)Man(a1-6)]Man(b1-4)GlcNAc(b1-4)[Fuc(a1-6)]GlcNAc
# Method in brief: as §1
# [8] = biological target: Gal(a1-3)Gal(b1-3)GlcNAc(b1-6)GalNAc
# Method in brief: as §1
# [9] = biological target: Gal(a1-3)Gal(b1-4)GlcNAc(b1-3)GalNAc
# Method in brief: as §1
# [10] = biological target: Gal(b1-3)GlcNAc(b1-2)[Gal(b1-3)GlcNAc(b1-6)]Man(a1-6)[Gal(b1-3)GlcNAc(b1-2)Man(a1-3)]Man(b1-4)GlcNAc(b1-4)GlcNAc
# Method in brief: as §1
# [11] = biological target: Gal(b1-3)[Fuc(a1-4)]GlcNAc(b1-6)GalNAc
# Method in brief: as §1
# Gal(b1-4)Glc6S = biological target: Gal(b1-4)Glc6S
# Method in brief: as §1
# [12] = biological target: Gal(b1-4)GlcNAc(b1-3)Gal(b1-3)GalNAc
# Method in brief: as §1
# [13] = biological target: Gal(b1-4)GlcNAc(b1-3)Gal(b1-4)GlcNAc(b1-2)Man(a1-3)[Gal(b1-4)GlcNAc(b1-3)Gal(b1-4)GlcNAc(b1-2)Man(a1-6)]Man(b1-4)GlcNAc(b1-4)[Fuc(a1-6)]GlcNAc
# Method in brief: as §1
# [14] = biological target: Gal(b1-4)GlcNAc(b1-3)Gal(b1-4)GlcNAc(b1-3)Gal(b1-4)GlcNAc(b1-3)Gal(b1-4)GlcNAc(b1-2)Man(a1-3)[Gal(b1-4)GlcNAc(b1-3)Gal(b1-4)GlcNAc(b1-3)Gal(b1-4)GlcNAc(b1-3)Gal(b1-4)GlcNAc(b1-2)Man(a1-6)]Man(b1-4)GlcNAc(b1-4)[Fuc(a1-6)]GlcNAc
# Method in brief: as §1
# [15] = biological target: Gal(b1-4)GlcNAc(b1-6)[Gal(b1-4)GlcNAc(b1-3)]GalNAc
# Method in brief: as §1
# Gal3S(b1-4)Glc6S = biological target: Gal3S(b1-4)Glc6S
# Method in brief: as §1
# Gal3S(b1-4)GlcNAc = biological target: Gal3S(b1-4)GlcNAc
# Method in brief: as §1
# GalNAc(b1-4)Gal(b1-4)Glc = biological target: GalNAc(b1-4)Gal(b1-4)Glc
# Method in brief: as §1
# [16] = biological target: GalNAc(b1-4)GlcNAc(b1-2)Man(a1-3)[GalNAc(b1-4)GlcNAc(b1-2)Man(a1-6)]Man(b1-4)GlcNAc(b1-4)GlcNAc
# Method in brief: as §1
# [17] = biological target: GlcNAc(a1-6)Gal(b1-4)GlcNAc
# Method in brief: as §1
# [18] = biological target: GlcNAc(b1-3)Gal(b1-4)GlcNAc(b1-3)Gal(b1-4)GlcNAc(b1-2)Man(a1-3)[GlcNAc(b1-3)Gal(b1-4)GlcNAc(b1-3)Gal(b1-4)GlcNAc(b1-2)Man(a1-6)]Man(b1-4)GlcNAc(b1-4)[Fuc(a1-6)]GlcNAc
# Method in brief: as §1
# [19] = biological target: GlcNAc(b1-3)Gal(b1-4)GlcNAc(b1-3)Gal(b1-4)GlcNAc(b1-3)Gal(b1-4)GlcNAc(b1-2)Man(a1-3)[GlcNAc(b1-3)Gal(b1-4)GlcNAc(b1-3)Gal(b1-4)GlcNAc(b1-3)Gal(b1-4)GlcNAc(b1-2)Man(a1-6)]Man(b1-4)GlcNAc(b1-4)[Fuc(a1-6)]GlcNAc
# Method in brief: as §1
# [20] = biological target: Man(a1-2)Man(a1-2)Man(a1-6)[Man(a1-3)]Man
# Method in brief: as §1
# [21] = biological target: Man(a1-3)[Man(a1-6)]Man(b1-4)GlcNAc(b1-4)[Fuc(a1-6)]GlcNAc
# Method in brief: as §1
# [22] = biological target: Neu5Ac(a2-3)Gal(b1-3)GlcNAc(b1-3)GalNAc
# Method in brief: as §1
# [23] = biological target: Neu5Ac(a2-3)Gal(b1-4)GlcNAc(b1-2)[Neu5Ac(a2-3)Gal(b1-4)GlcNAc(b1-6)]Man(a1-6)[Neu5Ac(a2-3)Gal(b1-4)GlcNAc(b1-2)Man(a1-3)][GlcNAc(b1-4)]Man(b1-4)GlcNAc(b1-4)GlcNAc
# Method in brief: as §1
# [24] = biological target: Neu5Ac(a2-3)Gal(b1-4)GlcNAc(b1-3)Gal
# Method in brief: as §1
# [25] = biological target: Neu5Ac(a2-3)Gal(b1-4)GlcNAc(b1-3)Gal(b1-4)GlcNAc(b1-3)GalNAc
# Method in brief: as §1
# [26] = biological target: Neu5Ac(a2-3)Gal(b1-4)GlcNAc(b1-3)Gal(b1-4)[Fuc(a1-3)]GlcNAc
# Method in brief: as §1
# [27] = biological target: Neu5Ac(a2-3)Gal(b1-4)GlcNAc(b1-6)[Neu5Ac(a2-3)Gal(b1-3)]GalNAc
# Method in brief: as §1
# [28] = biological target: Neu5Ac(a2-3)Gal(b1-4)[Fuc(a1-3)]GlcNAc(b1-3)Gal(b1-4)GlcNAc
# Method in brief: as §1
# [29] = biological target: Neu5Ac(a2-3)Gal(b1-4)[Fuc(a1-3)]GlcNAc(b1-3)GalNAc
# Method in brief: as §1
# [30] = biological target: Neu5Ac(a2-3)Gal(b1-4)[Fuc(a1-3)]GlcNAc(b1-6)[Neu5Ac(a2-3)Gal(b1-3)]GalNAc
# Method in brief: as §1
# [31] = biological target: Neu5Ac(a2-6)Gal(b1-4)GlcNAc(b1-2)Man(a1-3)[Man(a1-6)]Man(b1-4)GlcNAc(b1-4)GlcNAc
# Method in brief: as §1
# [32] = biological target: Neu5Ac(a2-6)Gal(b1-4)GlcNAc(b1-2)Man(a1-3)[Neu5Ac(a2-6)Gal(b1-4)GlcNAc(b1-2)Man(a1-6)]Man(b1-4)GlcNAc(b1-4)GlcNAc
# Method in brief: as §1
# [33] = biological target: Neu5Ac(a2-6)Gal(b1-4)GlcNAc(b1-2)Man(a1-3)[Neu5Ac(a2-6)Gal(b1-4)GlcNAc(b1-2)Man(a1-6)]Man(b1-4)GlcNAc(b1-4)[Fuc(a1-6)]GlcNAc
# Method in brief: as §1
# [34] = biological target: Neu5Ac(a2-6)Gal(b1-4)GlcNAc(b1-3)Gal(b1-3)GlcNAc
# Method in brief: as §1
# [35] = biological target: Neu5Ac(a2-6)Gal(b1-4)GlcNAc(b1-3)Gal(b1-4)GlcNAc(b1-3)Gal(b1-4)GlcNAc(b1-2)Man(a1-3)[Neu5Ac(a2-6)Gal(b1-4)GlcNAc(b1-3)Gal(b1-4)GlcNAc(b1-3)Gal(b1-4)GlcNAc(b1-2)Man(a1-6)]GalNAc
# Method in brief: as §1
# [36] = biological target: Neu5Ac(a2-6)Gal(b1-4)GlcNAc(b1-3)Gal(b1-4)GlcNAc(b1-3)GalNAc
# Method in brief: as §1
# [37] = biological target: Neu5Ac(a2-6)Gal(b1-4)GlcNAc(b1-3)[Neu5Ac(a2-6)Gal(b1-4)GlcNAc(b1-6)]GalNAc
# Method in brief: as §1
# [38] = biological target: Neu5Ac(a2-8)Neu5Ac(a2-8)Neu5Ac(a2-3)[GalNAc(b1-4)]Gal(b1-4)Glc
# Method in brief: as §1
# [39] = biological target: Neu5Gc(b2-6)Gal(b1-4)GlcNAc
# Method in brief: as §1
binder,measurement,setting,value
B1,glycan array binding signal (z-score),Fuc(a1-2)Gal(b1-4)Glc,-1.4
same,glycan array binding signal (z-score),[1],2.88
same,glycan array binding signal (z-score),[2],1.3
same,glycan array binding signal (z-score),[3],1.07
same,glycan array binding signal (z-score),[4],-0.089
same,glycan array binding signal (z-score),[5],0.546
same,glycan array binding signal (z-score),[6],0.499
same,glycan array binding signal (z-score),[7],2.25
same,glycan array binding signal (z-score),[8],0.056
same,glycan array binding signal (z-score),[9],-0.034
same,glycan array binding signal (z-score),[10],3.15
same,glycan array binding signal (z-score),[11],-0.044
same,glycan array binding signal (z-score),Gal(b1-4)Glc6S,-0.759
same,glycan array binding signal (z-score),[12],-1.26
same,glycan array binding signal (z-score),[13],2.13
same,glycan array binding signal (z-score),[14],2.23
same,glycan array binding signal (z-score),[15],-0.361
same,glycan array binding signal (z-score),Gal3S(b1-4)Glc6S,0.151
same,glycan array binding signal (z-score),Gal3S(b1-4)GlcNAc,-0.117
same,glycan array binding signal (z-score),GalNAc(b1-4)Gal(b1-4)Glc,-0.531
same,glycan array binding signal (z-score),[16],0.638
same,glycan array binding signal (z-score),[17],-0.295
same,glycan array binding signal (z-score),[18],0.799
same,glycan array binding signal (z-score),[19],2.52
same,glycan array binding signal (z-score),[20],-0.459
same,glycan array binding signal (z-score),[21],2.1
same,glycan array binding signal (z-score),[22],0.617
same,glycan array binding signal (z-score),[23],-0.63
same,glycan array binding signal (z-score),[24],-0.734
same,glycan array binding signal (z-score),[25],-0.406
same,glycan array binding signal (z-score),[26],-0.82
same,glycan array binding signal (z-score),[27],-0.285
same,glycan array binding signal (z-score),[28],2.27
same,glycan array binding signal (z-score),[29],3
same,glycan array binding signal (z-score),[30],1.03
same,glycan array binding signal (z-score),[31],1.69
same,glycan array binding signal (z-score),[32],-0.027
same,glycan array binding signal (z-score),[33],2.07
same,glycan array binding signal (z-score),[34],0.896
same,glycan array binding signal (z-score),[35],2.02
same,glycan array binding signal (z-score),[36],0.381
same,glycan array binding signal (z-score),[37],-1.06
same,glycan array binding signal (z-score),[38],0.592
same,glycan array binding signal (z-score),[39],-0.624
